A3A deaminase: inhibitors of human APOBEC3A DNA deaminase; P31941; inhibition, % at 20 µM; 330,000 tested, 0.41% active; recombinant A3A, FAM/TAMRA ssDNA deamination fluorescence;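 active = at least 40% inhibition at 20 µM here, with at most 30% in a related deaminase screen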;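 note: plate controls were A3A with DMSO for no effect and wells lacking A3A enzyme for full effect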
rCAG binder: binds r(CAG) RNA repeats; inhibition, % at 3 µM; r(CAG) RNA repeat, TO-PRO-1 dye displacement fluorescence; 370,000 tested, 1.3% active;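 active = inhibition above the plate cutoff, the mean of all test compounds on that plate plus 3 SD, cut at about 35% in these data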;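 note: 0% = DMSO alone and 100% = 100 µM mitoxantrone as full dye displacement; higher means more dye released from RNA so lower well fluorescence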
A3G deaminase: blocks human APOBEC3G single-stranded DNA deamination; Q9HC16; recombinant A3G, ssDNA deamination FAM/TAMRA fluorescence; inhibition, % at 20 µM; 330,000 tested, 0.28% active; AID 493012;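 active = inhibition of at least 40% at 20 µM, with no more than 30% in the related APOBEC3A deaminase screen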;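 note: plate controls were DMSO wells with A3G for no effect and wells lacking A3G enzyme for full effect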
Target sequence (Q9HC16 whole entry, looked up): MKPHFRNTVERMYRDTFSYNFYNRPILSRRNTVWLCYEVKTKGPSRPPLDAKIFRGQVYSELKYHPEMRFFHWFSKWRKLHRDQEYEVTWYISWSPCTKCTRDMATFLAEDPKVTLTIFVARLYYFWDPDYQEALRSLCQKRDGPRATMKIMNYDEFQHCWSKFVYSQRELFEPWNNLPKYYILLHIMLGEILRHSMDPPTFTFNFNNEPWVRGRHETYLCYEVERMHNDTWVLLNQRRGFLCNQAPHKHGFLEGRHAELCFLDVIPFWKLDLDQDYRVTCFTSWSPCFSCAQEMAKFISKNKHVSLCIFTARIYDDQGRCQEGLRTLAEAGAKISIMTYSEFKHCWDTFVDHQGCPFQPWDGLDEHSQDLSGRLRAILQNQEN
aDG glyco up: alpha-DG glycosylation activation; Pro5-aDG cells, alpha-DG glycosylation AlphaScreen (IIH6); 0% Pro5, 100% B10-LARGE cell signal; activation, % at 10 µM; 360,000 tested, 0.22% active; AID 624168;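 active = activation of at least 8% versus controls, or a plate z-score of at least 8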;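 note: Pro5 are CHO cells carrying HIG-tagged alpha-DG that lacks glycosylation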
ALR inh: blocks human ALR sulfhydryl oxidase activity | P55789 | purified ALR, DTT oxidation, H2O2 HRP-luminol luminescence | inhibition, % (concentration not given with the values) | 290,000 tested, 3.8% active | AID 485317;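 active = mean replicate inhibition above about 79%, with every replicate also reaching it, limit read from the data; inconclusive = only one of the two criteria met; inactive = mean below limit and not every replicate reaching it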
PHOSPHO1 block: blocks human PHOSPHO1 phosphatase activity; inhibition, % at 13.3 µM; AID 1565; Q8TCT1; 290,000 tested, 1.1% active; recombinant PHOSPHO1, absorbance phosphatase assay; in the data active = inhibition above about 60%
Target sequence (Q8TCT1 whole entry, looked up): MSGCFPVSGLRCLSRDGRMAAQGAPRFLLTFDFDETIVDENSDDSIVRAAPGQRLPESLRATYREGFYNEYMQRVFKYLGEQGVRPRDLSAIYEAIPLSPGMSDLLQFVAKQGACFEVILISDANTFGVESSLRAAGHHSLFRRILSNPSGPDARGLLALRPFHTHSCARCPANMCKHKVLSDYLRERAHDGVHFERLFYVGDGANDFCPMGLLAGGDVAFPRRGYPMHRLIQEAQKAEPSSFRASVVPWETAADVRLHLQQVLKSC
rCAG binder conf: r(CAG) RNA repeat binding, confirmation | shares compounds with rCAG binder | 4,300 tested, 70% active | AID 652065 | TO-PRO-1 dye displacement fluorescence | inhibition, % at 3 µM;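 active = inhibition above a per-plate cutoff, the mean inhibition of sample wells plus 3 SD, cut at about 35% in these data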;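 note: loss of TO-PRO-1 fluorescence as compound displaces dye from 1x1 AA loop RNA; 0% = DMSO only wells and 100% = 100 µM mitoxantrone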
dCAG dye counter: disrupts DNA CAG TO-PRO-1 complex, flagging rCAG hits; shares compounds with rCAG binder; d(CAG) DNA oligo TO-PRO-1 dye displacement, fluorescence; inhibition, % at 3 µM; 4,300 tested, 94% active;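 active = inhibition above its plate's cutoff, the mean test-well inhibition plus 3 SD, cut at about 4.8% in these data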;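 note: 0% = DNA dye mix with DMSO and 100% = 100 µM mitoxantrone; hits displace the dye from DNA and so lower well fluorescence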
dCAG dye DR: disrupts DNA CAG TO-PRO-1 complex in dose response. shares compounds with rCAG binder. DNA CAG/GTC duplex TO-PRO-1 dye displacement fluorescence. IC50, µM. 250 tested, 20% active. AID 686960; in the data active = IC50 below about 10 µM
Starred values were filed as active, the others as inactive; i = inactive; ? = inconclusive; . = no result shown. The list is not random: actives were taken first. Their share in the collection is about 5.4%.

SMILES	A3A deaminase	rCAG binder	A3G deaminase	aDG glyco up	ALR inh	PHOSPHO1 block	rCAG binder conf	dCAG dye counter	others
O=C(Nc1cccc(S(=O)(=O)Nc2ccc(Cl)cc2)c1)c1ccc(Cl)nc1	-1	30	1	5	.	3	.	.
N#Cc1c(N2C(=O)Nc3ccccc3N2O)sc2c1CCCCCC2	-3	45*	-10	0	69	2	34	11*
O=C(CSc1n[nH]c(=O)[nH]c1=O)Nc1ccc2c(c1)C(=O)c1ccccc1C2=O	16	40*	15	0	.	-31	43*	17*
O=[N+]([O-])c1cc(-n2cnnn2)ccc1N1CCC(Cc2ccccc2)CC1	1	5	-4	1	-3	-23	.	.
COc1ccc(Oc2ccc(/C=C/C(=O)c3ccc(O)cc3)cc2[N+](=O)[O-])cc1	7	37*	2	-1	96*	-5	23	11*
O=C(O)c1cc(N/N=C/c2ccc(-c3ccc(F)cc3)o2)ccc1Cl	-1	56*	-5	0	98*	27	38*	12*
O=C(CSc1ncccn1)Nc1ccc(S(=O)(=O)N2CCCCC2)cc1	0	2	1	0	-11	19	.	.
CCCCS(=O)(=O)N1CCCc2nc(-c3ccccc3)ccc21	.	5	.	.	.	.	.	.
CC(C)C[C@H]1CN([C@@H](Cc2ccc(O)cc2)CN2CCC[C@H]2CN2C(=O)C(=O)NC[C@@H]2Cc2ccc(O)cc2)C(=O)C(=O)N1CCc1ccccc1	.	0	.	0	.	.	.	.
O=C(O)CSc1nc(SCc2ccccc2Cl)nc2c1CCCC2	2	42*	-1	0	95*	3	36*	11*	dCAG dye DR=>30
C/C(=N\Nc1cccc2cccnc12)c1ccccc1O	-2	12	-1	0	2	-43	.	.
C[C@H](CO)N1C[C@H](C)[C@H](CN(C)C(=O)Nc2ccc(F)cc2)Oc2ncc(Br)cc2C1=O	.	3	.	.	.	.	.	.
O=C(NN1CCOCC1)c1ccc(Br)cc1	0	0	-9	0	15	.	.	.
CCOc1ccccc1N(CC(=O)NCCc1ccc(OC)c(OC)c1)S(=O)(=O)c1ccccc1	-4	43*	-7	0	.	28	2	0
O=C(N[C@@H](Cc1ccccc1)C(=O)N1CCC2CCN(S(=O)(=O)c3ccccc3)CC21)[C@@H]1CCCN1 (some centres not stated)	.	2	.	.	.	.	.	.
C[C@]12Cc3ccccc3C1CC1=N[C@@H](C3CCCCC3)O[C@@]13C[C@@H]2C(=O)N3C1CCN(Cc2ccccc2)CC1 (some centres not stated)	.	3	.	.	.	.	.	.
Cc1ccc(S(=O)(=O)Oc2ccccc2/C=N/Nc2ccc(C(=O)O)cc2)cc1	-3	50*	-10	0	56	45	29	6.1*
Cc1ccc(-c2cc(C(=O)Nc3ccc(S(=O)(=O)Nc4nccs4)cc3)c3ccccc3n2)c(C)c1	-1	68*	-3	0	-5	-31	71*	30*	dCAG dye DR=i
CCN(CC)C(=O)CC[C@H]1CC[C@]2(CCCN(Cc3nccs3)C2)O1	.	3	.	.	.	.	.	.
COC(=O)c1sc(-c2ccc(Cl)cc2)cc1NC(=O)COCC(=O)O	-3	46*	-6	0	49	43	52*	12*	dCAG dye DR=i
Cc1ccc(S(=O)(=O)/N=C2/NC(=O)/C(=C/c3ccccc3)S2)cc1	-3	84*	-6	0	30	22	71*	30*	dCAG dye DR=4.9*
Cc1cccc(NC(=S)N(CCN2CCOCC2)Cc2ccccc2F)c1	-7	-7	-5	0	-2	48	.	.
O=C(Nc1ccccc1C(=O)O)c1cc(S(=O)(=O)NCc2ccccc2)ccc1Cl	-4	49*	-9	0	.	35	39*	6.5*
Cc1ccc(-c2cc(-c3nnc(SCC(=O)N4CCOCC4)n3N)[nH]n2)cc1	.	1	.	.	.	.	.	.
O=[N+]([O-])c1ccc(NCCCN2CCC(C(O)(c3ccccc3)c3ccccc3)CC2)cc1	.	5	.	.	.	.	.	.
SMILES	A3A deaminase	rCAG binder	A3G deaminase	aDG glyco up	ALR inh	PHOSPHO1 block	rCAG binder conf	dCAG dye counter	others
CC(C)=CCc1c2c(c3occ(-c4ccc(O)c(O)c4)c(=O)c3c1O)C=CC(C)(C)O2	.	47*	.	-1	.	.	43*	28*
Cc1ccc(OS(=O)(=O)c2ccccc2)c(/C=N/N=C2\NC(=O)C(C)S2)c1 (configuration not stated)	4	36*	2	0	10	-17	46*	13*
CC(NS(C)(=O)=O)C(c1cccs1)N1CCN(C)CC1 (configuration not stated)	-2	1	-5	0	-10	18	.	.
COc1ccc2c(c1)C(NC(=O)C(F)(F)F)CC21CCCCC1 (configuration not stated)	.	6	.	.	.	.	.	.
CC1=CCC[C@@H]2[C@@](C)(CC/C(C)=C/C(=O)O)[C@H](C)CC[C@@]12C	-1	45*	-11	0	.	-6	43*	8.6*
NC(c1ccccc1)c1csc(NC(=O)Nc2cccc(Cl)c2)n1 (configuration not stated)	.	48*	.	2	.	.	37*	17*
CC1(C(=O)NS(=O)(=O)c2ccccc2Cl)CCN1C(=O)C1(c2ccc(Cl)cc2)CC1 (configuration not stated)	.	36*	.	0	.	.	28	5.1*
COc1ccc(-c2nnc(SCC#N)o2)cc1	2	-1	0	0	-4	11	.	.
COc1ccccc1NS(=O)(=O)c1cc([N+](=O)[O-])ccc1N/N=C/c1c[nH]c2ccccc12	-1	74*	-4	0	99*	1	71*	36*
Cc1cnc(C(=O)OCC(=O)Nc2oc(-c3ccccc3)c(-c3ccccc3)c2C#N)cn1	-2	46*	-5	0	97*	3	51*	14*
CCOc1ccc(-n2c(SCC(=O)Nc3ccc(C(=O)O)cc3)nc3ccccc3c2=O)cc1	-4	29	-1	0	.	.	.	.
O=C(O)CSc1nnc(CSc2nc3ccccc3s2)n1-c1ccccc1	9	16	-8	0	13	-49	.	.
COc1ccc(-c2csc(NC(=O)Nc3ccccc3)n2)cc1	-1	40*	-9	0	0	27	14	16*

Screening data (PubChem BioAssay)
